# DT40 TDP1 no CPT = qHTS for Inhibitors of human tyrosyl-DNA phosphodiesterase 1 (TDP1): qHTS in cells in absence of CPT | 15% of 420,000 active | DT40 Tdp1-/- hTDP1 cells, no CPT, ATP luminescence, 48 h | Potency, µM (highest dose often 46.2 µM), without a hit: top-dose activity change, negative = growth inhibition, hits mostly inhibitors; also: potency is read from the fitted curve at half-maximal effect; nearly all actives have a fitted effect of over 55% in size
#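 Readout: luminescence from CellTiter-Glo after 30 min in the dark at RT. Cells: DT40 Tdp1-/- with stable hTDP1, 400/well. Exposure: compounds alone, ≥48 hr, 37 °C.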
# LDHA block = inhibitors of human lactate dehydrogenase A; P00338; purified LDHA, NADH/diaphorase-resazurin fluorescence; stronger effect = lower value; activity change, % (values are at about 110 or 230 µM); 0.15% of 480,000 active; in the data active = activity change below about -30%; inconclusive = mostly about -25% to -30%;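 also: plate controls were DMSO wells for no effect and wells without enzyme for full effect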
#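 Enzyme activity of human lactate dehydrogenase 5 (2 nM; 0.06 mM NADH, 0.2 mM pyruvate, 5 min, RT) is measured via a resazurin/diaphorase fluorescence readout of residual NADH.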
# IL-1B inflam inh = inflammasome signaling inhibition, IL-1 beta readout; THP-1 LPS/ATP IL-1B secretion, AlphaLISA, 16 h; stronger effect = lower value; activity change, % at 57.5 µM; 4.7% of 360,000 active; in the data active = activity change below about -50%; inconclusive = mostly about -30% to -49%
#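 Secreted IL-1B measured by AlphaLISA bead assay after 16 h compound exposure of THP-1 cells; compounds (final up to 57.5 uM) added 1 h before LPS (250 ng/mL) and ATP (1.25 mM) stimulation; lower signal means less secretion.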
# VP16 counter = Gal4-VP16 reporter inhibition counter-screen | Drosophila S2 Gal4-VP16 UAS-luciferase, luminescence, 20 h | Potency, µM (top dose mostly 53.6 µM), inactives show top-dose activity, negative = inhibition, most hits filed as inhibitors | 3.5% of 310,000 active | AID 2546;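 also: Gal4-VP16 expression switched on by copper sulfate through the metallothionein promoter; potency is read from the fitted curve at half-maximal effect; nearly all actives have a fitted effect of over 50% in size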
# RORgamma inh = ROR gamma (mouse) transcription inhibition | 5.4% of 310,000 active | Potency, µM (doses to about 53.6 µM), inactives show at the top dose activity change, negative = inhibition, usual class: inhibitors | Drosophila S2 Gal4-RORgamma UAS-luciferase reporter, 20 h | P51450; also: potency is read from the fitted curve at half-maximal effect; nearly all actives have a fitted effect of over 60% in size
# Target sequence (P51450 whole entry, looked up, the tested form may be a part): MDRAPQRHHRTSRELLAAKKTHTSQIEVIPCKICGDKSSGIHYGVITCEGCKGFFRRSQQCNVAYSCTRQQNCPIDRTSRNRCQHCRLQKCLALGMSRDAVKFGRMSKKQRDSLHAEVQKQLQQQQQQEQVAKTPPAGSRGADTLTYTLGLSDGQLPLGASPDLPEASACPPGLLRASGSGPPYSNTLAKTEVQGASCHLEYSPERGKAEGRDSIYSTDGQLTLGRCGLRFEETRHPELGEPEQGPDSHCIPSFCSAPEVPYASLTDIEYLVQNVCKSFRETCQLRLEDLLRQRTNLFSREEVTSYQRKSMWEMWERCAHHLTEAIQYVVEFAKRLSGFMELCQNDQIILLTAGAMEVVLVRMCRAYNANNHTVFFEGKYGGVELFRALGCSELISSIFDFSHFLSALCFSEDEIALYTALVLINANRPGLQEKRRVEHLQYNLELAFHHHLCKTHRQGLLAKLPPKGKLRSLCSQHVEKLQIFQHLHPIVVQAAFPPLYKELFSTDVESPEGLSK
#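 Schneider cells (Drosophila), stable Gal4 DBD–ROR gamma + UAS-luc; 1 hr cmpd preincubation; Cu2+ induction 700 uM final; 20 hr ambient; luminescence.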
# TDP1 cell CPT = growth inhibition of DT40 Tdp1-/-;hTDP1 cells with camptothecin (screen for TDP1 inhibitors) | chicken DT40 Tdp1-/-;hTDP1 cells + 20 nM CPT, ATP luminescence, 48 h | Potency, µM (top dose mostly 46.2 µM), inactives show at the highest dose activity change, negative = growth inhibition, usual class: inhibitors | 12% of 420,000 active | AID 686979; also: potency is read from the fitted curve at half-maximal effect; nearly all actives have a fitted effect of over 55% in size
#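 Cell growth measured by CellTiter-Glo luminescence after a minimum 48 h, 37 C compound exposure with 20 nM CPT in Tdp1-knockout DT40 cells stably expressing hTDP1, seeded 400/well; qHTS titration format.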
# An asterisk follows results filed as active; i = inactive; ? = inconclusive; / = no result shown; [ ] = dose if it differs, or a comment. Sampled rows, rich in hits. Any-hit rate of the full collection: about 18%. Unless noted, calls follow the shape of the dose curve; as a rule, active = well fitted curve in the direction sought with a large enough effect; inconclusive = small, poorly fitted or top-dose-only effect, or another doubt; inactive = no such curve, though single readings can be large; an effect the other way counts as inactive or inconclusive. Unless noted, % is scaled to controls: 0 for no effect and ±100 for the full control effect.
SMILES,DT40 TDP1 no CPT,LDHA block,IL-1B inflam inh,VP16 counter,RORgamma inh,TDP1 cell CPT
CCCCN(C(C)=O)c1ccc2c(c1)C1CC2CCN1C(=O)OCc1ccccc1 (stereo unspecified),3.66µM*,5.0,5.6,/,/,2.06µM*
COc1ccc(C2CC(c3ccccc3)=NN2c2ccc(N)cc2)cc1 (stereo unspecified),20.6µM*,-9.7,?,0.4%,-16.9%,?
CCNc1nc(CC)nc2c1oc1ccccc12,-19.0%,-3.0,-2.5,1.5%,-28.7%,-14.0%
CCN(CC)C(=O)[C@H]1C[C@H](CC(=O)NC/C=C(\C)CCC=C(C)C)C(=O)N2CCc3c([nH]c4cc(-c5ccco5)ccc34)[C@]12C,?,2.2,-65.4*,/,/,?
COc1ccccc1-c1noc(-c2ccc(NCC3CCCO3)c([N+](=O)[O-])c2)n1 (stereo unspecified),8.2µM*,2.0,/,/,/,18.4µM*
Cc1ccc(Cn2c(Sc3nnc(C)s3)nc3c2c(=O)[nH]c(=O)n3C)cc1,23.1µM*,2.1,-11.1,-0.8%,-5.9%,?
CCCC(=O)N(CCN1CCOCC1)c1nc2c(C)cccc2s1,9.8%,-3.7,-51.5*,-1.1%,-26.3%,-26.5%
CC(C)(C)NC(=O)COC(=O)c1snc(C(=O)NC2CCCCC2)c1N,-12.6%,-8.9,?,5.62µM*,-37.0%,-14.3%
Cc1ccccc1Cn1nnc2c(=O)[nH]c(C3CCN(C(=O)c4ccccc4Cl)CC3)nc21,25.9µM*,2.4,/,/,/,16.4µM*
O=C(Nc1ccccc1)N1CCC2(CC1)CCN(C(=O)c1cccc(F)c1)CC2,?,/,/,-5.4%,-3.0%,-7.4%
O=C(Cc1ccc2c(c1)CCCC2)NC1CCCCCC1,/,-1.0,/,/,/,/
COC(=O)c1sc(NC(=O)c2oc3ccccc3c2C)nc1C,3.66µM*,-1.8,23.0,?,12.0%,?
Cc1cc(C(=O)NCCN2CCN(c3cccc(Cl)c3)CC2)n(-c2ccccc2)n1,4.11µM*,1.5,15.3,-6.7%,-1.4%,5.8µM*
Cc1nn(-c2nc3ccccc3[nH]2)c(N)c1-c1ccccc1,16.4µM*,2.4,-19.6,?,?,?
O=C(COC(=O)c1ccc2ccccc2n1)Nc1cccc2ccccc12,/,8.8,/,/,/,/
O=C(CC1C=CCC1)NCCc1cccs1 (stereo unspecified),/,4.3,/,/,/,/
COc1ccc(C(=O)NNc2ccccc2)cc1,21.4%,-7.5,5.9,3.5%,29.7%,18.5%
CC(C)(C)c1ccc(C(=O)NC(=S)Nc2sc3c(c2C#N)CCC3)cc1,?,-11.0,?,-6.7%,0.6%,?
Cc1ccc(F)cc1NC(=O)CC(C)(C(=O)O)c1ccccc1 (stereo unspecified),/,-4.8,/,/,/,/
Cc1cc2ccccc2n1CCNC(=O)C(C)(C)C,-3.3%,-0.9,-11.7,-3.7%,44.7%,1.0%
CC1(C)CN=c2s/c(=C\c3ccc(Cl)cc3)c(=O)n2C1,18.4µM*,-2.8,-85.5*,11.6%,-24.5%,11.6µM*
Cc1cc(C)n(-c2nc(NCCN(C)C)c3c4c(sc3n2)CCCC4)n1,6.51µM*,-2.4,-98.4*,-13.5%,-16.8%,8.2µM*
COc1ccc2nc(NNC(=O)c3cc(=O)c4ccccc4o3)sc2c1,?,11.8,89.4,?,8.91µM*,?
Cc1nn(-c2ccccc2)cc1C(=S)Nc1ccccc1,-29.9%,-0.1,?,10.0%,11.2µM*,-5.1%
COc1ccc(NC(=O)c2c(C)noc2C(C)C)cc1OC(F)F,/,16.4,/,/,/,/
SMILES,DT40 TDP1 no CPT,LDHA block,IL-1B inflam inh,VP16 counter,RORgamma inh,TDP1 cell CPT
CCOc1cc2nc(-c3ccc(OC)c(OC)c3)nc(N3CCCC(C)C3)c2cc1OC (stereo unspecified),/,10.8,/,/,/,/
CN(CC(=O)NCCc1ccc(S(N)(=O)=O)cc1)CC(=O)Nc1ccccc1Cl,-16.1%,-9.3,-3.7,/,/,-17.8%
COc1ccc(/C=N/OCC(=O)Nc2cccc(C(F)(F)F)c2)cc1,/,-4.0,/,/,/,/
Cc1ccc(C)c(S(=O)(=O)N2CCN(C(=O)CCc3nc4ccccc4c(=O)[nH]3)CC2)c1,20.6µM*,-1.3,18.6,/,/,20.6µM*
CC(C)(C)c1ccc(-n2ncc3c2CCCC3NC(=O)CN2CCCC2=O)cc1 (stereo unspecified),16.4µM*,-7.1,i,7.08µM*,?,18.4µM*
COc1cc(CNc2ccc3[nH]c(=O)[nH]c3c2)ccc1OCc1ccc(F)cc1,-22.8%,2.0,-7.4,3.1%,?,?
CCOc1cc(C(=O)NC(=S)Nc2nc(C)cc(C)n2)cc(OCC)c1OCC,4.9%,-12.8,56.9,?,11.2µM*,-4.6%
O=C(COc1cccc(Cl)c1)Nc1ccc(-c2nc3ccccc3o2)cc1,/,4.5,/,/,/,/
CC(NC(=O)c1ccc2ccccc2n1)c1ccc(Cl)c(Cl)c1 (stereo unspecified),/,-1.0,/,/,/,/
Cc1nc2c(-c3ccccc3)c(C)nn2c(C)c1CCC(=O)NC(C)c1ccccc1 (stereo unspecified),?,-2.3,/,/,/,-24.8%
CC(C)C(=O)Nc1ccc(NC(=O)c2cccc(F)c2)cn1,?,-0.2,-60.1*,-6.5%,?,-12.3%
CCOC(=O)c1c(C)oc2nc(C)nc(N3CCN(c4cccc(C)c4C)CC3)c12,18.4µM*,0.9,/,/,/,20.6µM*
CSc1ccccc1OCc1cc(C(=O)NCCCn2nc(C)cc2C)no1,20.6µM*,-1.9,-12.9,-16.5%,20.0%,16.4µM*
COc1cc(/C=N/OCc2cccc3ccccc23)ccc1OCc1ccc(Cl)cc1,/,-4.0,/,/,/,/
CCc1c(C)sc2nc(NC(CC)CO)n3nc(-c4ccco4)nc3c12 (stereo unspecified),/,-2.9,/,/,/,/
CCCCCn1c(=O)[nH]c2cc(C(=O)N3CCN(c4cccc(OC)c4)CC3)ccc2c1=O,14.6µM*,3.3,/,/,/,23.1µM*
[O-]/[N+](=C\c1ccco1)c1ccccc1,/,5.6,/,/,/,/
Cc1ccc(C(=O)N2CCC3CC2c2cc(-c4ccc5c(c4)OCO5)ccc23)cc1 (stereo unspecified),13µM*,-8.6,2.9,/,/,16.4µM*
COc1ccc(C(O)c2nccn2Cc2ccccc2)c(OC)c1 (stereo unspecified),/,3.3,/,/,/,/
Cn1nc(CC(=O)Nc2ccc3c(c2)CCC3)c2ccccc2c1=O,1.64µM*,-2.8,89.3,?,?,3.26µM*
COc1cccc2[nH]c(C(=O)N3CCC(c4nnc5ccccn45)CC3)cc12,/,1.8,/,/,/,/
CCOc1ccc(NS(=O)(=O)c2ccc(C(=O)NC3CCN(CC)CC3)cc2)cc1,/,3.6,/,/,/,/
CCOc1cc(CNc2ccccc2)cc(Br)c1OCc1ccccc1F,?,-0.9,4.6,1.5%,24.2%,?
Cc1nc(N2CCCCC2)c2c(C)c(C(=O)Nc3ccccc3C(F)(F)F)sc2n1,2.91µM*,3.2,-16.2,?,?,2.06µM*

# Bioassay records (PubChem)
